# Measurements reported in PubChem BioAssay (Tox21).
# Inconclusive results are not listed. A call without a number means that no potency is given here. Unmarked numbers belong to inactive results. Activity calls are given as the source filed them. Calls come from the whole dose curve; as a rule, active = well fitted cell-killing curve with a large enough effect in the repeat runs; inconclusive = weak or mixed curves, or effect the other way; inactive = flat fitted curve, though single readings scatter.
# Key:
# [1] = cAMP Responsive Elements (CRE) small molecule antagonists, cell-based qHTS assay: qHTS cell viability counter screen (AID 2060913); note: nearly all actives have a fitted effect of over 40% in size
# Outline: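 Cytotoxicity counter screen multiplexed with the CRE-bla antagonist read: HEK293T cells in DMEM with dialyzed FBS and 25 mM HEPES were treated 3 hrs under 0.25 uM final NKH477, then viability measured by CellTiter-Glo luminescence.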
# [2] = cAMP Responsive Elements (CRE) small molecule agonists, cell-based qHTS assay: qHTS cell viability counter screen (AID 2060914); note: nearly all actives have a fitted effect of over 50% in size
# Outline: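 Cytotoxicity was measured as ATP luminescence (CellTiter-Glo, 30 min at room temperature) in the same wells as the CRE-bla FRET read-out. HEK293T CRE-bla cells had 3 h compound exposure at 37C/5% CO2.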
Compound,Potency [1],Potency [2],"viability change, negative = cytotoxic [1]","activity change, negative = cytotoxicity [2]"
O=[N+]([O-])c1nccn1CO[C@@H](CO)[C@H](O)CO,inactive,inactive,–,–
NC(CO)(CO)CO,inactive,inactive,–,–
N[C@@H](C(=O)N[C@@H]1C(=O)N2C(C(=O)O)=C(Cl)CS[C@H]12)c1ccccc1,–,–,0.002% [at 8.39 µM],8.3% [at 8.39 µM]
Cc1c(Cl)cccc1[N+](=O)[O-],inactive,inactive,–,–
C=C(C)C(=O)OC1CC(C)CC(C)(C)C1 (stereo not given),inactive,inactive,–,–
CC(=O)c1ccc(S(=O)(=O)NC(=O)NC2CCCCC2)cc1,inactive,inactive,–,–
CC(C)(C)NCC(O)COc1ccc(NC(=O)NC2CCCCC2)cc1 (stereo not given),inactive,inactive,–,–
CC(C)CCCCCCOC(=O)C1CCCCC1C(=O)OCCCCCCC(C)C (stereo not given),inactive,inactive,–,–
CCC(C)(C)CC,inactive,inactive,–,–
CC1=CC2C3CC(C=C3C)C2C1 (stereo not given),inactive,inactive,–,–
